# Measured values as given in PubChem BioAssay (NCATS).
# Results filed as inconclusive are left out. The source made the active and inactive calls. Unless noted, calls come from the whole dose curve. Numbered stars: 1 amine (or outer) side, 2 acyl side, 3 side chain; on linkers, the order of the positions; unused ones are H or OH. Bridge positions count the residues as written; N and C are the ends. Square brackets hold non-standard residues; d marks the D form. Peptide text beside a SMILES is read from it. * marks the point of attachment. ξ: configuration not given here. ξhTyr(3S-OH,4S-OH,3'-OSO3H) = NC(C(=O)O)[C@H](O)[C@@H](O)c1ccc(O)c(OS(=O)(=O)O)c1; Orn(4R-OH,5R-OH) = O=C([C@H](C[C@@H](O)[C@@H](O)N[*:3])N[*:1])[*:2]; X2 = CCCCCOc1ccc(-c2cc(-c3ccc(C(=O)*)cc3)no2)cc1; X3 = C[C@H]1CN([*:1])C(C(=O)[*:2])[C@H]1O; ξGln(3R-OH) = NC(=O)C[C@@H](O)C(N)C(=O)O; ξPro(4R-OH) = O=C(O)C1C[C@@H](O)CN1; ξThr(3R) = C[C@@H](O)C(N)C(=O)O
# How the values were obtained:
# [1] = qHTS for Inhibitors of the Functional Ribonucleoprotein Complex (vRNP) of Lymphocytic Choriomeningitis Arenaviruses (LCMV): Viability assay - alamar blue signal for LCMV Primary Screen (AID 1347085; calls by dose curve; tested in HEK293 reporter line; note: nearly all actives have a fitted effect of over 80% in size; note: potency is the fitted concentration of half-maximal effect)
# [2] = system: CRL-7250; assay: qHTS assay to identify novel small-molecules to repurpose for Merkel cell carcinoma treatment (AID 1296009; active = well fitted inhibition curve with a large enough effect; note: nearly all actives have a fitted effect of over 60% in size); settings: MCC and control cell lines, CellTiter-Glo viability, 72 h; series mostly up to 92 µM
# Procedure, shortened: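 Viability readout: ATP luminescence (CellTiter-Glo) after 72 hr drug exposure at 37 degree celsius. Dose-response format was 8 points for NPC and 11 points for MIPE; data normalized to in-plate controls.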
# [3] = biological target: Nucleoprotein (Lymphocytic choriomeningitis virus (strain Armstrong)) (UniProt P09992); assay: qHTS for Inhibitors of the Functional Ribonucleoprotein Complex (vRNP) of Lymphocytic Choriomeningitis Arenaviruses (LCMV): LCMV Primary Screen - GLuc reporter signal (AID 1347086); note: nearly all actives have a fitted effect of over 70% in size; note: potency is the fitted concentration of half-maximal effect; for activity change, negative = inhibition: % is set by controls: 0 for no effect and ±100 for the full control effect
# Sequence of Nucleoprotein (Lymphocytic choriomeningitis virus (strain Armstrong)) (P09992 whole entry, looked up): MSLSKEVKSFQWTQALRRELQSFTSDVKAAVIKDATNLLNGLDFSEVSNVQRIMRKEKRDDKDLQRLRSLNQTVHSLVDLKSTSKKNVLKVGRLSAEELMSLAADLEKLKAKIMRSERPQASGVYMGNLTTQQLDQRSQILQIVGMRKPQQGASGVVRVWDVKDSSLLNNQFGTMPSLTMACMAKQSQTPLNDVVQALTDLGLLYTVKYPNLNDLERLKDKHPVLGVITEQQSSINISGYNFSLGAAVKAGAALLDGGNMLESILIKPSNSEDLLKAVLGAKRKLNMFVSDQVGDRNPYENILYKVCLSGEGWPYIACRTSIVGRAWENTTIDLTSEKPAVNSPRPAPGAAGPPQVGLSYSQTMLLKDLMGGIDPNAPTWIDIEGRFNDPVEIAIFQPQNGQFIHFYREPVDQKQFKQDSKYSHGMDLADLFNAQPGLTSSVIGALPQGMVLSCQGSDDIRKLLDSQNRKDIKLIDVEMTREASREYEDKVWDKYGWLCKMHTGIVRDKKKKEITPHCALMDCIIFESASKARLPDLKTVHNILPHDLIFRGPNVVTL
# [4] = qHTS for Inhibitors of the Functional Ribonucleoprotein Complex (vRNP) of Lassa (LASV) Arenavirus: Viability assay - alamar blue signal for LASV Primary Screen (AID 1347083; calls by dose curve; tested in HEK293 reporter line; note: potency is the fitted concentration of half-maximal effect; nearly all actives have a fitted effect of over 80% in size)
# [5] = Confirmatory qHTS for VERO E6 Cytotoxicity Assay: Counterscreen for SARS-CoV-2 CPE Assay (AID 1508605); note: % is set by controls: 0 for no effect and ±100 for the full control effect; nearly all actives have a fitted effect of over 60% in size
# [6] = qHTS profiling of the MIPE4 collection as inhibitors of Plasmodium falciparum (3D7) proliferation (AID 743344; call rule not given here;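 note: scaled between DMSO vehicle wells and 0.29 µM artemisinin as full inhibition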); settings: P. falciparum 3D7 in erythrocytes, SYBR Green DNA fluorescence, 72 h; at 28.5 µM (top of the series) unless noted
# Procedure, shortened: (§1)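 Parasite DNA was quantified by SYBR Green I fluorescence (ex 485, em 535 nm) after overnight lysis in saponin/Triton buffer at room temperature. Cultures at 0.3% parasitemia and 2.5% hematocrit were first exposed to compound for 72 h at 37 C; signals were normalised to artemisinin (0.29 uM) and vehicle wells.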
# [7] = qHTS profiling of the MIPE4 collection as inhibitors of Plasmodium falciparum (DD2) proliferation (AID 743345; call rule not given here); settings: P. falciparum Dd2 in erythrocytes, SYBR Green DNA, 72 h; at 28.5 µM (top of the series) unless noted
# Procedure, shortened: as §1
# [8] = qHTS profiling of the MIPE4 collection as inhibitors of Plasmodium falciparum (DD2) proliferation (Rep 2) (AID 743346; call rule not given here); settings: P. falciparum Dd2 in erythrocytes, SYBR Green DNA, 72 h; at 28.5 µM (top of the series) unless noted
# Procedure, shortened: as §1
# [9] = Cytotoxicity counterscreen for inhibitors of SARS-CoV-2 cell entry (AID 1645845); note: nearly all actives have a fitted effect of over 50% in size
# Procedure, shortened: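 After a 15 min room-temperature ATPLite 1step step, luminescence reflected ATP remaining in HEK293-ACE2 cells exposed to compound for 1 h plus 48 h at 37 C, with percent activity set by cell and no-cell controls.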
# [10] = qHTS for inhibitors of Rabies Virus screened against the NCATS CANVASS Library (AID 1347402); note: 0% is about no effect
# [11] = Primary qHTS for inhibitors of SARS-S pseudo-typed particle cell entry (AID 1479145); note: % is set by controls: 0 for no effect and ±100 for the full control effect; nearly all actives have a fitted effect of over 45% in size
# [12] = Primary qHTS for Huh7 cytotoxicity: counterscreen for inhibitors of MERS-S pseudotyped particle cell entry (AID 1479147); settings: outcome: dose series up to 57.1 µM unless noted
# [13] = Primary qHTS for inhibitors of MERS-S pseudo-typed particle cell entry (AID 1479149); note: nearly all actives have a fitted effect of over 60% in size
# [14] = Primary qHTS for Vero E6 cytotoxicity: counterscreen for inhibitors of SARS-S pseudo-typed particle cell entry (AID 1479150); settings: outcome: dose series up to 57.1 µM unless noted; note: % is set by controls: 0 for no effect and ±100 for the full control effect
# [15] = Primary qHTS to identify inhibitors of SARS-CoV-2 cell entry (AID 1645846); settings: activity change, negative = inhibition: at 57.1 µM (top of the series) unless noted; note: nearly all actives have a fitted effect of over 45% in size; note: potency is the fitted concentration of half-maximal effect
# Procedure, shortened: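 HEK293-ACE2 (Expi293F, stable hACE2), 1500 cells/well, o/n 37C; cpd 23 nL pin, 1 h; MLV-PP w/ SARS-CoV-2-S (Wuhan-Hu-1, Δ19 C-term); 48 h 37C; Bright-Glo luminescence; normalized vs S-PP and bald PP.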
# [16] = Confirmatory qHTS for activators (rescue) of SARS-CoV-2 Cytopathic Effect (CPE) (AID 1508606); note: potency is the fitted concentration of half-maximal effect; nearly all actives have a fitted effect of over 70% in size
# [17] = Confirmatory qHTS to identify inhibitors of SARS-CoV-2 cell entry (AID 1645844); note: potency is the fitted concentration of half-maximal effect; nearly all actives have a fitted effect of over 45% in size
# Procedure, shortened: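 Using stable human ACE2 Expi293F cells, compounds preincubated 1 hr before spike pseudoparticle infection; luciferase signal after 48 hr at 37C, 5% CO2, normalised to spike PP and no-fusion-protein PP wells.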
# [18] = VSVG counterscreen qHTS to identify inhibitors of SARS-CoV-2 cell entry (AID 1645847); note: potency is the fitted concentration of half-maximal effect; nearly all actives have a fitted effect of over 65% in size
# Procedure, shortened: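 Expi293F/hACE2 cells, overnight plating; cpd 1 h, 37C/5% CO2; + VSV-G PP (MLV pseudotyping), 48 h; supernatant removed, Bright-Glo luciferase read. Norm: VSV-G PP and bald PP wells.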
smiles,measurement,setting,value
O=C(Nc1ccccc1)Nc1ccc(-c2ccc(C(=O)[C@H]3CCC[C@H]3C(=O)O)cc2)cc1,Potency,[1],inactive
same,Potency,[2],inactive
Cc1c(C)n(Cc2ccc(-c3ccccc3C(=O)O)cc2)c2ccc(C(=O)N[C@@H](C)c3ccc([N+](=O)[O-])cc3)cc12,Potency,[3],4.85 µM (active)
same,Potency,[2],inactive
NC(=O)c1ccc2nc(-c3ccc(Oc4ccc(Cl)cc4)cc3)[nH]c2c1,Potency,[4],0.769 µM (active)
same,Potency,[3],inactive
same,Potency,[2],inactive
C[C@@H]1O[C@@H](O[C@H]2[C@H](OC(=O)[C@]34CCC(C)(C)C[C@H]3C3=CCC5[C@@]6(C)C[C@H](O)[C@H](O[C@@H]7O[C@H](CO)[C@@H](O)[C@H](O)[C@H]7O)[C@@](C)(CO)C6[C@H](O)C[C@@]5(C)[C@]3(C)C[C@H]4O)OC[C@H](O)[C@@H]2O)[C@H](O)[C@H](O)[C@H]1O[C@@H]1OC[C@@H](O)[C@H](O[C@H]2OC[C@](O)(CO)[C@H]2O)[C@H]1O (some centres not stated),"activity change, negative = cytotoxic",[5],-21.6% [at 3.67 µM] (inactive)
same,outcome,[2],inactive [at 9.27 µM]
NC(=O)c1cccc(-c2cccc(OC(=O)NC3CCCCC3)c2)c1,"parasite growth, % of DMSO control",[6],81%
same,"parasite growth remaining, % of DMSO control (lower = more inhibition)",[7],98%
same,"parasite growth, % of control (lower = inhibition)",[8],37.9%
same,Potency,[4],4.32 µM (active)
same,Potency,[1],8.63 µM (active)
same,Potency,[3],6.85 µM (active)
same,Potency,[9],inactive
same,Potency,[2],inactive
CC1=C2C(=O)O[C@@H](c3ccoc3)[C@]2(C)CCC1,outcome,[10],inactive
same,Potency,[2],inactive
"CCCCCOc1ccc(-c2cc(-c3ccc(C(=O)N[C@H]4C[C@@H](O)[C@@H](O)NC(=O)C5[C@@H](O)[C@@H](C)CN5C(=O)C([C@H](O)CC(N)=O)NC(=O)C([C@H](O)[C@@H](O)c5ccc(O)c(OS(=O)(=O)O)c5)NC(=O)C5C[C@@H](O)CN5C(=O)C([C@@H](C)O)NC4=O)cc3)no2)cc1 (stereo partly drawn) (X2-[Orn(4R-OH,5R-OH)][ξThr(3R)][ξPro(4R-OH)][ξhTyr(3S-OH,4S-OH,3'-OSO3H)][ξGln(3R-OH)][X3]; lactam 1-C)",Potency,[11],inactive
same,outcome,[12],inactive [at 26.4 µM]
same,Potency,[13],inactive
same,outcome,[14],inactive
same,Potency,[9],inactive
same,Potency,[2],inactive
COc1cccc(Nc2c(C(N)=O)cnc3c(C)cc(S(=O)(=O)c4cccc(C(=O)N(C)C)c4)cc23)c1,Potency,[4],21.1 µM (active)
same,Potency,[1],13.3 µM (active)
same,Potency,[3],16.8 µM (active)
same,Potency,[9],inactive
same,Potency,[15],inactive
same,Potency,[2],inactive
NC1=N[C@@]2(c3cc(NC(=O)c4ccc(F)cn4)ccc3F)COC[C@@H]2CS1,Potency,[4],17.2 µM (active)
same,Potency,[1],19.3 µM (active)
same,Potency,[2],inactive
CC(C)c1cnn2c(NCc3ccccc3)cc(NCCCCCCN)nc12,Potency,[4],1.93 µM (active)
same,Potency,[1],1.09 µM (active)
same,Potency,[3],1.53 µM (active)
same,Potency,[16],10 µM (active)
same,Potency,[15],22.4 µM (active)
same,Potency,[2],inactive
Nc1nc(=O)n([C@H]2C[C@H](O)[C@@H](CO)O2)cc1F,Potency,[4],0.769 µM (active)
same,Potency,[1],1.93 µM (active)
same,Potency,[17],0.0108 µM (active)
same,Potency,[9],inactive
same,"activity change, negative = inhibition",[15],-95.3%
same,Potency,[18],0.0136 µM (active)
same,Potency,[2],inactive
